For 20 compounds, growth inhibition, inhibition and outcome results are on record in PubChem BioAssay.

Each structure is given as a SMILES string. Unmarked numbers belong to inactive results. For some of these results: Results with a measured potency or affinity are listed apart. Calls of active or inactive are those of the source. Unless noted, no rule for the calls is given here.

A short description of assay [1]: antimalarial activity against Dd2 strain (AID 2302;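 active = growth inhibition above 50% at the single 2 µM test dose, taken to imply half-maximal potency below 2 µM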;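 also: 0% = DMSO untreated growth and 100% = chloroquine plus artemisinin killed control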). The settings on record: P. falciparum Dd2 in RBCs, LDH growth readout, 72 h; at 2 µM; active compounds read high.
A short description of assay [2]: human hepatoma cell viability loss – ATP luminescence, cytotoxicity control for P. falciparum antimalarial project, primary screen (AID 2303;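 active = inhibition above 50%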;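 also: 0% = DMSO wells and 100% = digitonin-killed cells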). The settings on record: HepG2 viability, 24-48 h, at 10 µM, active compounds read high.
For assay [3], the target named is L-lactate dehydrogenase (Plasmodium falciparum (isolate CDC / Honduras)) (UniProt Q27743). The assay can be described thus: PfLDH activity inhibition – cell lysate, 3D7 strain, counter-screen for P. falciparum growth inhibition project (AID 2304).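 Also: 0% = vehicle and 100% = reference inhibitor.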 The settings on record: P. falciparum 3D7 crude extract, LDH APAD/NBT absorbance; at 2 µM; active compounds read high. (A counterscreen serves to expose hits that act by an unwanted route or on another target.)
L-lactate dehydrogenase (Plasmodium falciparum (isolate CDC / Honduras)), sequence (Q27743 whole entry, looked up): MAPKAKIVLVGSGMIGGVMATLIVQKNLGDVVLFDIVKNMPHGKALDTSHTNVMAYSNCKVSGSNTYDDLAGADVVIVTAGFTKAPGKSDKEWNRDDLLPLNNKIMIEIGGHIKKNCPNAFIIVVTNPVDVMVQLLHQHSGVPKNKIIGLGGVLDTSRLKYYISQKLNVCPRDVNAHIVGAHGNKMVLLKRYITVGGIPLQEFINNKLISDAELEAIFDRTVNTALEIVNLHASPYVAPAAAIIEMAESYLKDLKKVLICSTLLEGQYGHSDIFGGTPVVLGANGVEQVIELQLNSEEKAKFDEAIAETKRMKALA

Assay [4] in a line: inhibition of 3D7 malaria parasite growth – strain 3D7 (AID 2306).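 Also: 0% = DMSO wells and 100% = chloroquine plus artemisinin control wells.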 The settings on record: P. falciparum 3D7 erythrocytic growth, LDH absorbance, 72 h; at 2 µM; active compounds read high.
The target of assay [5] is Calcium-dependent protein kinase 1 (Plasmodium falciparum (isolate 3D7)) (UniProt P62344). Nature of the assay: PfCDPK1 kinase inhibitors, biochemical, TCAMS library (AID 1159585; cut-off not given, nearly all actives have IC50 up to about 0.98 µM;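 also: inhibitors leave more ATP so luminescence rises with inhibition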). The settings on record: recombinant PfCDPK1, Kinase-Glo ATP depletion luminescence.
Calcium-dependent protein kinase 1 (Plasmodium falciparum (isolate 3D7)), sequence (P62344 whole entry, looked up): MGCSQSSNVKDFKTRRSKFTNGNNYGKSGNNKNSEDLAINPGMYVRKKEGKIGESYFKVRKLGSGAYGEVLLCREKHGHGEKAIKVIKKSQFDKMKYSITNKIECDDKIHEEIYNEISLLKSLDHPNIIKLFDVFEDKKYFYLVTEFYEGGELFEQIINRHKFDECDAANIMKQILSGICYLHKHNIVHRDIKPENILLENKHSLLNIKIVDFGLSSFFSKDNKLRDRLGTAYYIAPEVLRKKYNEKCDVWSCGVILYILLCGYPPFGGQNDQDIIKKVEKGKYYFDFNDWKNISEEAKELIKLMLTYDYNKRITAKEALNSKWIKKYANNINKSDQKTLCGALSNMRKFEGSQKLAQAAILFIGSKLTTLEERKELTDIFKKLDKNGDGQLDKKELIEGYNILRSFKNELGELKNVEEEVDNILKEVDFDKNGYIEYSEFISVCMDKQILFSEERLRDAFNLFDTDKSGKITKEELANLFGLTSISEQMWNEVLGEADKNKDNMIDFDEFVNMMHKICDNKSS
Assay [6] addresses Plasmodium falciparum protein kinase 6 (PK6, PF3D7_1337100) (UniProt Q8IDW1). Nature of the assay: PfPK6 kinase inhibitors, biochemical, TCAMS library (AID 1159586). The settings on record: recombinant PfPK6, Kinase-Glo ATP depletion luminescence. For orientation: Kinase-Glo reads ATP consumption through a luciferase reaction.
Assay [7] has as its target Protein kinase 7 (PK7), Plasmodium falciparum 3D7 (PF3D7_0213400) (UniProt Q7YTF7). The assay can be described thus: inhibition of Plasmodium PK7 catalytic activity – biochemical, TCAMS antimalarial set, Kinase-Glo luminescence (AID 1159587). The settings on record: recombinant PfPK7, Kinase-Glo ATP depletion luminescence.
For assay [8], the target named is Calcium-dependent protein kinase 4 (Plasmodium falciparum (isolate 3D7)) (UniProt Q8IBS5). Nature of the assay: PfCDPK4 kinase inhibitors, biochemical, TCAMS library (AID 1159588; cut-off not given, nearly all actives have IC50 up to about 0.91 µM). The settings on record: recombinant PfCDPK4, Kinase-Glo ATP depletion luminescence.
Calcium-dependent protein kinase 4 (Plasmodium falciparum (isolate 3D7)), sequence (Q8IBS5 whole entry, looked up): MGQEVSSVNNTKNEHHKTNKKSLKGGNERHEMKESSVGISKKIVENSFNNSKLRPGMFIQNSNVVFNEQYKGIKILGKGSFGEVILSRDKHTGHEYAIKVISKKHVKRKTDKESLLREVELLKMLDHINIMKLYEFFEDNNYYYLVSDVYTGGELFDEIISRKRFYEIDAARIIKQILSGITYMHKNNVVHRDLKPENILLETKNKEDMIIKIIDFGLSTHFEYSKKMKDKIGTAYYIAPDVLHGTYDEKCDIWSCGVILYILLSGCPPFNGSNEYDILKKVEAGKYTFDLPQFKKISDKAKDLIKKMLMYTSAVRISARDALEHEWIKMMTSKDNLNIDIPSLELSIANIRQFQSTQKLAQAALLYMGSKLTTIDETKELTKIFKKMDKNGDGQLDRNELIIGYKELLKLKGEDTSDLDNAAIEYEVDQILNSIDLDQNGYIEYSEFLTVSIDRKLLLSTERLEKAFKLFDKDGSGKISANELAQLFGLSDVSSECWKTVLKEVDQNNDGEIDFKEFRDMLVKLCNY

Plasmodium falciparum protein kinase 6 (PK6, PF3D7_1337100), sequence (Q8IDW1 1-305): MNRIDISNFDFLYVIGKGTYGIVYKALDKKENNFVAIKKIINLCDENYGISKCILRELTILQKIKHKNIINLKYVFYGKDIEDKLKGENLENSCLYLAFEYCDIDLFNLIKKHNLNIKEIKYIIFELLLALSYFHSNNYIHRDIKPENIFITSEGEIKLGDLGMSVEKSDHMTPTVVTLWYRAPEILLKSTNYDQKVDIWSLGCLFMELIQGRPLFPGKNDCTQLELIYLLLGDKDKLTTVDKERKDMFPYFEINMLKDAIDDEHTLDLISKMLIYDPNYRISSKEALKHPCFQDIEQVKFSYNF
Protein kinase 7 (PK7), Plasmodium falciparum 3D7 (PF3D7_0213400), sequence (Q7YTF7 1-343): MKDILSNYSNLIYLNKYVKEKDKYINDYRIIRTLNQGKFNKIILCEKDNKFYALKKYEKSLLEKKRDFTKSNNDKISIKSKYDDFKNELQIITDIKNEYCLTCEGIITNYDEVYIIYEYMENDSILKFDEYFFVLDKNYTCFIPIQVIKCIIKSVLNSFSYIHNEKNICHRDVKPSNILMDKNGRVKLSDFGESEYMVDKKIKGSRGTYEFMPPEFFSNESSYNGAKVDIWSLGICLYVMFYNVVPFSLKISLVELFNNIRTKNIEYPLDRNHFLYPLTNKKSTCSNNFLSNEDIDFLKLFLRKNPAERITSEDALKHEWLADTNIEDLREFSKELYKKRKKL

As usually defined, the inhibition is the change of the read-out against control, counted positive when it falls. For the compound `CC1(C)CCC(C)(C)c2c1ccc(C1CCN(CCCCNC(=O)c3ccc(-c4ccc(C#N)cc4)cc3)CC1)c2O`, the growth inhibition in assay [1] is 85% (active); in assay [4] it was 100% (active). Moreover, the results for the inhibition in assay [2] and in assay [3] were 81% (active) and 7%, respectively. Moreover, the outcome in assay [5], in assay [6], in assay [7] and in assay [8] was inactive.

In the case of `Cc1cc(NN=CC=Cc2ccccc2)c2ccc(F)cc2n1`, the growth inhibition in assay [1] was 30%; in assay [4], 100% (active). Besides, the inhibition in assay [2] was 14%; in assay [3], -3%. Further, the result in assay [5], in assay [6], in assay [7] and in assay [8] was inactive.

With `COCCCNC(=O)c1ccc(O)c(-c2cc(Cl)cc(Cl)c2)c1`, the growth inhibition in assay [1] is 34%; in assay [4] it was 94% (active). For the same compound, the inhibition in assay [2] was 22%; in assay [3], -7%. The result in assay [5], in assay [6], in assay [7] and in assay [8] was inactive.

As for `COc1ccc2c(NN=CC=Cc3ccccc3)ccnc2c1`, the growth inhibition in assay [1] and in assay [4] was 100% (active) in each case. The inhibition in assay [2] is 9%; in assay [3], 4%. For the same compound, the result in assay [5], in assay [6], in assay [7] and in assay [8] was inactive.

Regarding `O=C(Nc1cccc(Cl)c1)OC1CCCN2CCCCC12` (stereo not given), the growth inhibition is -4% in assay [1] and 85% (active) in assay [4]. The inhibition is 6% in assay [2] and 1% in assay [3]. The outcome in assay [5], in assay [6], in assay [7] and in assay [8] was inactive.

`CC(C)N1CCC(N(Cc2ccc(-c3ccc(C(F)(F)F)cc3)cc2)C(=O)Cn2c(SCc3cccc(F)c3F)cc(=O)c3ccccc32)CC1`: the growth inhibition in assay [1] is 77% (active); in assay [4] it was 100% (active). Further, the inhibition was 52% (active) in assay [2] and 1% in assay [3]. The result in assay [5], in assay [6], in assay [7] and in assay [8] was inactive.

For `O=C(Cc1cccc(O)c1)Nc1ccc(-c2cccc(-c3nc4ccc(C(F)(F)F)cc4[nH]3)c2)cc1`, the growth inhibition was 1% in assay [1] and 86% (active) in assay [4]. In addition, the inhibition in assay [2] was 14%; in assay [3], 2%. Further, the result in assay [5], in assay [6], in assay [7] and in assay [8] was inactive.

Consider `O=C(N[C@@H](Cc1ccccc1)C(=O)NCc1cccc2ccccc12)c1ccc(O)c(-c2ccc(Cl)c(Cl)c2)c1`, for which the values for the growth inhibition in assay [1] and in assay [4] were 97% (active) and 101% (active), respectively. Moreover, the inhibition in assay [2] was -6%; in assay [3], 4%. The outcome in assay [5], in assay [6], in assay [7] and in assay [8] was inactive.

In the case of `O=C(Nc1ccc2c(c1)CCC2)N[C@H]1CCN(CCCCCNC(=O)[C@@H]2C[C@H]2c2ccc(Cl)c(Cl)c2)C1`, the growth inhibition in assay [1] was -3%; in assay [4], 86% (active). Further, the inhibition in assay [2] is 37%; in assay [3], 2%. Besides, the result in assay [5], in assay [6], in assay [7] and in assay [8] was inactive.

On to `COc1cc2ncnc(Nc3ccc4nc(Cc5ccccc5)[nH]c4c3)c2cc1OC`, for which the figures for the growth inhibition in assay [1] and in assay [4] were 28% and 87% (active), respectively. Besides, the inhibition in assay [2] was -9%; in assay [3], 0%. Further, the result in assay [5], in assay [6], in assay [7] and in assay [8] was inactive.

Regarding `COc1ccc(Nc2nccc(N3CCC(NC(=O)c4cc5ccccc5s4)C3)n2)cc1` (stereo not given), the growth inhibition is 86% (active) in assay [1] and 99% (active) in assay [4]. Moreover, the inhibition in assay [2] was 1%; in assay [3], 4%. The result in assay [5], in assay [6], in assay [7] and in assay [8] was inactive.

In the case of `Cc1sc(CNCCCNc2cc(=O)c3ccccc3[nH]2)c(C(F)(F)F)c1C`, the growth inhibition in assay [1] is 70% (active); in assay [4], 99% (active). Also, the inhibition in assay [2] was -12%; in assay [3], 1%. For the same compound, the result in assay [5], in assay [6], in assay [7] and in assay [8] was inactive.

Take `CC(=O)c1ccc(-c2ccccc2)s1`: the figures for the growth inhibition in assay [1] and in assay [4] were 2% and 92% (active), respectively. Further, the inhibition was -2% in assay [2] and 8% in assay [3]. Moreover, the outcome in assay [5], in assay [6], in assay [7] and in assay [8] was inactive.

Regarding `Cc1[nH]c(C)c(-c2ccc(-c3ccccc3Cl)nc2)c(=O)c1Br`, the growth inhibition in assay [1] is 96% (active); in assay [4], 97% (active). Also, the inhibition is -2% in assay [2] and -5% in assay [3]. The result in assay [5], in assay [6], in assay [7] and in assay [8] was inactive.

As for `C=CCOc1cccc2c1CCN(CCN1CCC(NC(=O)c3ccc(-c4ccc(Cl)cc4)cc3)CC1)C2`, the growth inhibition was 22% in assay [1] and 93% (active) in assay [4]. Moreover, the values for the inhibition in assay [2] and in assay [3] were 35% and -2%, respectively. For the same compound, the result in assay [5], in assay [6], in assay [7] and in assay [8] was inactive.

Turning to `Cc1ccc(Cl)cc1NC(=O)c1c(-c2ccccc2Cl)noc1C`, the growth inhibition was 37% in assay [1] and 88% (active) in assay [4]. Further, the figures for the inhibition in assay [2] and in assay [3] were 9% and -1%, respectively. For the same compound, the outcome in assay [5], in assay [6], in assay [7] and in assay [8] was inactive.

Turning to `CC(CC(=O)NCC1(c2ccc(F)cc2Cl)CCOCC1)C(=O)c1ccc(Cl)cc1` (stereo not given), the growth inhibition is 91% (active) in assay [1] and 99% (active) in assay [4]. Further, the figures for the inhibition in assay [2] and in assay [3] were 6% and 2%, respectively. Also, the outcome in assay [5], in assay [6], in assay [7] and in assay [8] was inactive.

Turning to `Cc1nc(N)nc(N)c1CCCOc1ccccc1Br`, the growth inhibition was 5% in assay [1] and 97% (active) in assay [4]. The inhibition in assay [2] was 53% (active); in assay [3], 5%. The outcome in assay [5], in assay [6], in assay [7] and in assay [8] was inactive.

Turning to `Cc1c(CCC#N)c(NCc2ccccc2)n2c(nc3ccccc32)c1C#N`, the values for the growth inhibition in assay [1] and in assay [4] were 99% (active) and 100% (active), respectively. For the same compound, the values for the inhibition in assay [2] and in assay [3] were 16% and 2%, respectively. Moreover, the result in assay [5], in assay [6], in assay [7] and in assay [8] was inactive.

As for `O=S(=O)(Nc1cc2c(cc1OCCCN1CCCCC1)CCNCC2)c1ccc(-c2ccc(Cl)cc2)cc1`, the growth inhibition in assay [1] is 19%; in assay [4] it was 100% (active). In addition, the inhibition in assay [2] was 77% (active); in assay [3], 2%. For the same compound, the result in assay [5], in assay [6], in assay [7] and in assay [8] was inactive.
